# KDM5B inhibitor: inhibitors of human KDM5B histone demethylase; Q9UGL1; Potency, µM (highest dose often 57.7 µM), hits mostly inhibitors; KDM5B demethylase, FDH-coupled NADH fluorescence (FDH is formaldehyde dehydrogenase); 220,000 compounds, 2.6% hits; active means well fitted inhibition curve with a large enough effect; further: 0% is about no effect; nearly all actives have a fitted effect of over 70% in size
#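 Measured: NADH fluorescence change, 30 min, RT. System: KDM5BΔAP 200 nM final, H3K4me3 peptide, α-KG, Fe(II), ascorbate, NAD⁺ plus FDH, pH 7.5 HEPES. Compounds: titrated, 10 min pre-incubation with enzyme.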
# An asterisk follows results filed as active; i = inactive. Only a selection was taken, and hits are over-represented in it overall. Potency means the concentration at half of the fitted maximal effect.
SMILES,KDM5B inhibitor
c1cncc(Nc2cc3c(cn2)CN(Cc2ccc4[nH]ccc4c2)CCN3)c1,i
O=C(NCc1ccc(-n2cccn2)cc1)c1cc(F)ccc1Br,i
O=C(Cn1ccn2nc(-c3ccc4c(c3)OCO4)cc2c1=O)NCc1ccc(Cl)cc1,i
Cn1cc(CN2CCc3ccccc32)ccc1=O,10µM*
CN(C)C(=O)N1CCCN(c2nc3ncccc3o2)CC1,28.2µM*
CC(=O)Nc1ccc(C(=O)NC(CC(=O)O)c2ccc(C(C)(C)C)cc2)cc1 (stereo not given),i
COc1ccc(-c2nc(N3CCOCC3)cc3c2CN(Cc2ccccc2)C3=O)cn1,35.5µM*
Brc1cccc(CNCc2cccnc2-n2cccn2)c1,i
COC(=O)C1=C(C(=O)c2ccc(C)cc2)C(c2ccc(C(=O)OC)cc2)n2nnnc2N1 (stereo not given),i
Cc1ccccc1N1CCN(c2ncccc2CNC(C)Cn2cncn2)CC1 (stereo not given),i
O=C(c1ccc(N2C(=O)c3ccccc3C2=O)cc1)N1CCCCC1,i
CC(C)c1noc(-c2cn(C3CCN(C(=O)c4ccc(F)cc4Cl)CC3)nn2)n1,i
Cc1cc(OCCN(C)C)c(C)c2c1CC[C@@H]([C@H](C)C(=O)NCc1ccccc1)C2,i
COc1cccc([C@H]2CN(C(=O)CCn3ccc(=O)[nH]c3=O)C[C@@H]2N)c1,i
Cc1nn(C(=O)C2CCCN2S(=O)(=O)c2ccc(F)cc2)c(C)c1Sc1ccccc1 (stereo not given),i
O=C(NCCCNc1ccccc1)NCc1cccnc1,i
COc1ccc(NC(=O)Nc2ccc(C)n(CC(=O)N3CCCN(C)CC3)c2=O)cc1,i
Clc1ccc(Cl)c(-c2nn3c(CN4CCOCC4)nnc3s2)c1,i
COc1ccc(C2(C(=O)N[C@@H]3CN(c4ccncn4)C[C@H]3CN(C)C)CC2)cc1,i
CCOC(=O)C1(Cc2ccc(F)cc2F)CCCN(C(=O)c2c(C)nc3ncccn23)C1 (stereo not given),31.6µM*
CC(=O)N1CCC2(CC1)CCN(c1ncccc1C#N)CC2CO (stereo not given),31.6µM*
Cc1ccc(NC(=O)c2cnn3cccnc23)cc1C,i
COCCN1C(=O)c2cccn2CC1CNC(=O)c1[nH]nc2c1COc1ccccc1-2 (stereo not given),28.2µM*
COc1cc(C#N)ccc1OC(C)C(=O)c1ccc(F)cc1 (stereo not given),i
CCOC(=O)c1cc(OC(C)C(=O)NC(C)c2ccccc2)cc(C(=O)OCC)c1 (stereo not given),i
SMILES,KDM5B inhibitor
O=C1Nc2ccc(Br)cc2C(=O)N2CCN(C(=O)c3ccccc3)C[C@H]12,i
O=C1/C(=C/c2cccs2)Oc2cc(O)ccc21,i
O=C(NC1CC1)c1ccc(-c2ccc(N3CCCCCC3)nc2)cc1,i
CC(C)NC(=O)[C@@H]1C[C@@H](NC(=O)c2cnc3c(O)cccn3c2=O)CN1C,35.5µM*
Cc1cc(C)cc(-c2[nH]nc3ncc(-c4ccsc4)nc23)c1,28.2µM*
CN1CCN(Cc2cn3c(=O)n(C)cc(-c4cccc(OC(F)(F)F)c4)c3n2)CC1,i
Cc1ccc2c(c1)N(C(=O)Cn1c(=O)n(CC(=O)N3CCCCC3)c(=O)c3sccc31)CCO2,i
Cn1c(=O)c2[nH]c(N3CCN(C(=O)C4CC4)CC3)nc2n(C)c1=O,i
COc1ccc(F)cc1C(=O)C(=O)O,i
O=C(NC1CCOCC1)c1ccc2c(c1)C1(CCN(CC3CC3)C1)CN2Cc1ccccc1 (stereo not given),28.2µM*
COCCN1CCCCCC(O)c2cc(C(=O)NC3CCC3)ccc21 (stereo not given),31.6µM*
CCN(CC(C)C#N)C(=O)C1CCN(C(=O)c2ccc(Cl)cc2)CC1 (stereo not given),i
CS(=O)(=O)c1ccc(-c2nc(C(=O)NCc3cccnc3)n3ccncc23)cc1,10µM*
O=C1c2cnc(-c3cccc(CO)c3)nc2OCCN1Cc1ccccc1,i
Cc1cccc(CNC(=O)c2cc(-c3ccncc3)nc3ccccc23)c1,i
COc1ccc(-c2noc(C(=O)O)c2[C@@H](C)NC(=O)Cc2ccccc2)cc1,i
O=C(c1cc[nH]c(=O)c1)N1C[C@@H](CO)[C@H](c2ccccn2)C1,22.4µM*
COCCNC(=O)c1nc2nc(-c3ccccc3)c(Cl)cc2n1C,39.8µM*
COc1ccc(OCCOC(=O)Cc2coc3cc4c(cc23)CCC4)cc1,i
O=C(Cn1nc(C(=O)O)c2ccccc2c1=O)Nc1c(F)cccc1F,i
Cc1nn(CC(=O)NCc2ccco2)c(=O)c2nn(-c3ccccc3)c(C)c12,i
COc1ccc([C@H]2C[C@@H](O)[C@@H](O)[C@@H]2NC(=O)c2cc(C)n(C)n2)cc1,i
Cc1c2cnn(CC(=O)NCc3cccs3)c(=O)c2c(C)n1Cc1ccccc1,i
COc1ccc(CN2CCC[C@H]2c2nc(-c3cncnc3N)no2)c(O)c1,31.6µM*
Cc1ccc(COC(=O)c2ccccc2Nc2ccccc2)cc1,i
SMILES,KDM5B inhibitor
COc1ccc(-c2cc(N3CCC(NC(=O)c4ccc(NC(C)=O)cc4)CC3)n[nH]2)cc1,i
N#Cc1cccc(-c2cn3c(n2)N(C(=O)c2ccoc2)CCC3)c1,25.1µM*
O=C(c1nc(-c2ccc(Cl)cc2Cl)c2cnccn12)N1CCOCC1,79.4µM*
CCCC(C(=O)NCc1ccc(OC)c(OC)c1)c1ccccc1 (stereo not given),i
COC(=O)c1ccc(CNC(=O)c2cccc(CS(C)=O)c2)cc1 (stereo not given),i
O=C1[C@@H]2C[C@@H](CN2Cc2ccccn2)Oc2ccccc2N1Cc1ccccc1,i
CC(=O)c1c(C)cc(C)c(COC(=O)c2ccccn2)c1C,i
Cc1ccc(NC(=O)N2Cc3[nH]cnc3C[C@H]2c2nc(-c3cccc([N+](=O)[O-])c3)no2)cc1,i
Cc1ccc(C)c(C(=O)N[C@@H]2CN(c3ccncn3)C[C@H]2CO)c1,i
COc1ccc(C)cc1NC(=O)Cn1nc(-c2cccs2)oc1=O,i
COc1ccc(CC2CN(C(=O)c3ccnc(N)c3)CCO2)cc1 (stereo not given),25.1µM*
O=C(NCCc1ccccn1)c1ccc(C(F)(F)F)cc1,i
CCNC(=O)Cn1c(CO)cnc1SCC(=O)Nc1c(C)cc(C)cc1C,i
CN1CCN(CCCNc2nc3ccccc3c3nc(-c4ccccc4)nn23)CC1,i
CC(=O)N1CCN(C(=O)Cn2ccc3cc(Br)ccc32)CC1,i
O=C(c1ccncc1)N1CCN(C2CCNCC2)C(=O)C1,i
CC1CCc2c(sc3nnn(CC(=O)OC4CCCC4)c(=O)c23)C1 (stereo not given),i
COc1cccc(CNC(C)c2ccccc2)c1 (stereo not given),i
CCC[C@H]1CN(CCCOc2ccc(C(N)=O)cc2)C[C@@H]1NC(C)=O,i
CCOCCCNC(=O)c1ccc(C#N)cc1,i
CCNC(=O)NC(=O)CSc1cc(C)c2ccccc2n1,i
Cc1cc2cc(-c3c(C)noc3C)nc(N3CCN(C)C(=O)C3)c2o1,i
Cc1ccc(NC(C)C(=O)Nc2sccc2C#N)cc1 (stereo not given),i
Cn1c(SCC(=O)NC2CCCCC2)nnc1-c1cccnc1,i
COCCNC(=O)CCc1ncc(-c2ccc(C)c(C)c2)o1,i
SMILES,KDM5B inhibitor
COc1ccc2[nH]c(C(=O)N3CCc4ccccc4C3)c(C)c2c1,i
O=C(CN(CC1CC1)C1CC1)NC(=O)NCc1ccco1,i
Cn1cnnc1-c1nn(C)c2c1CN(C(=O)c1n[nH]c3ccccc13)CC2,i
Cc1ccccc1Cc1sc(N)nc1C,i
CN(C)C(=O)c1nc(-c2cccc(F)c2)c2cnccn12,35.5µM*
Cc1noc(-c2ccn3c(CNC(=O)c4ccccn4)nnc3c2)n1,i
